Reference: PubChem BioAssay (Tox21)
Records with an inconclusive call do not appear. Calls of active or inactive are those of the source. Unless noted, calls follow the shape of the full dose curve.

Key:
[1] = Nuclear factor erythroid 2-related factor 2/antioxidant responsive element (Nrf2/ARE) small molecule agonists: qHTS cell viability counter screen in human keratinocytes (AID 1919968; active = well fitted curve in the direction sought with a large enough effect in the repeat runs; an effect the other way counts as inactive or inconclusive; also: nearly all actives have a fitted effect of over 55% in size; also: potency is read from the fitted curve at half-maximal effect)
Summary of the method: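 KeratinoSens cells (HaCaT keratinocytes stably carrying an ARE-luciferase reporter) were seeded at 1,500 cells/well and rested 5 h at 37 C/5% CO2. They were then exposed to compounds in DMSO for 23 h. Viability was read by CellTiter-Fluor fluorescence after 1 h.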

[2] = target: Gonadotropin-releasing hormone receptor (Homo sapiens) (UniProt P30968); assay: Human gonadotropin-releasing hormone receptor (GnRHR) small molecule agonists, calcium flux assay in GnRHR-HEK293 cells (AID 1920063); also: nearly all actives have a fitted effect of over 35% in size
Sequence of Gonadotropin-releasing hormone receptor (Homo sapiens) (P30968 whole entry, looked up): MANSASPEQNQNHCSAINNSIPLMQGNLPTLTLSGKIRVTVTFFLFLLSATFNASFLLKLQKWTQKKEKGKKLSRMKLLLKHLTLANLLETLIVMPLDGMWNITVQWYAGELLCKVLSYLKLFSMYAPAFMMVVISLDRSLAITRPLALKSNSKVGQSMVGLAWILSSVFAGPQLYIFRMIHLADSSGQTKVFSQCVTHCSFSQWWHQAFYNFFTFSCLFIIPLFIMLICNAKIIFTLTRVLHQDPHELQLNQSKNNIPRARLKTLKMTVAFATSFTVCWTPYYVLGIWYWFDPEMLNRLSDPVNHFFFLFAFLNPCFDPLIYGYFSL
Summary of the method: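 HEK293 cells stably expressing human GnRHR were plated 18 h at 37 °C, loaded with calcium dye 1 h at 37 °C, then given compound in agonist mode; fluorescence (Ex/Em 480/540) read kinetically for 3 min at 1 s intervals.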

[3] = target: KiSS-1 receptor (Homo sapiens) (UniProt Q969F8); assay: Human kisspeptin (KISS1R) small molecule agonists, calcium flux assay in KISS1R-HEK293 cells (AID 1920064; active = well fitted curve in the direction sought with a large enough effect in the repeat runs; an effect the other way counts as inactive or inconclusive)
Sequence of KiSS-1 receptor (Homo sapiens) (Q969F8 whole entry, looked up): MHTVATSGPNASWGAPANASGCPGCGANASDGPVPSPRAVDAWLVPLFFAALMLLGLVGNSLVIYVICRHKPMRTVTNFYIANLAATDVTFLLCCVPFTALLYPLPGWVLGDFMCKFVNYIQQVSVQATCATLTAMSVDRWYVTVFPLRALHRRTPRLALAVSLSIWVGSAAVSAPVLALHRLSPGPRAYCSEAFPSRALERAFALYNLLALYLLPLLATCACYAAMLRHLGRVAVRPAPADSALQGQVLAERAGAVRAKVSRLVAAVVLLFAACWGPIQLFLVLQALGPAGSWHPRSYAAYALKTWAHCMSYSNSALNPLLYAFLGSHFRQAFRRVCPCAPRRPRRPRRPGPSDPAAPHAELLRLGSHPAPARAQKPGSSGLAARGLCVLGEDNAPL
Summary of the method: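 HEK293 cells stably expressing human KISS1R were plated 18 h at 37 °C, loaded with calcium dye for 1 h at 37 °C, then given compound by pin tool. Fluorescence (Ex/Em 480/540) was read kinetically for 3 min.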

[4] = G protein-coupled receptor (GPCR) small molecule agonists, calcium flux assay: HEK293 wild type cell line counter screen (AID 1920065)
Summary of the method: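 Cells were plated and cultured 18 h at 37 C/5% CO2, then loaded with calcium dye for 1 h at 37 C. Compounds in DMSO were pin-transferred in agonist mode, and fluorescence (Ex/Em 480/540) was read kinetically for 3 min at 1 s intervals.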

[5] = p53 small molecule agonists, cell-based qHTS assay with human liver microsomes (AID 1963577)
Summary of the method: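 Compounds act here after metabolic activation: human liver microsomes and NADPH, both at 0.5 mg/mL final, were co-added to p53RE-bla cells. Incubation ran 16 h at 37 C, followed by LiveBLAzer detection.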

[6] = p53 small molecule agonists, cell-based qHTS assay with rat liver microsomes (AID 1963578)
Summary of the method: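 Read-out is beta-lactamase reporter fluorescence (LiveBLAzer, 2 h, room temperature, dark) in p53RE-bla cells treated 16 h at 37 C with compound, rat liver microsomes and NADPH, both 0.5 mg/mL final.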

[7] = p53 small molecule agonists, cell-based qHTS assay with human liver microsomes: qHTS cell viability counter screen (AID 1963579); also: nearly all actives have a fitted effect of over 45% in size
Summary of the method: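 Cells carrying the p53 response-element beta-lactamase reporter are treated for 16 h at 37 C with test compounds in the presence of human liver microsomes and NADPH (both 0.5 mg/mL final); ATP-based CellTiter-Glo luminescence then reports viability.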

[8] = p53 small molecule agonists, cell-based qHTS assay with rat liver microsomes: qHTS cell viability counter screen (AID 1963580); also: nearly all actives have a fitted effect of over 45% in size
Summary of the method: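 HCT-116 p53RE-bla, 4,000 cells/well, 5 h pre-incubation; cpd + rat liver microsomes 0.5 mg/mL + NADPH 0.5 mg/mL (final); 16 h, 37 C; CellTiter-Glo, 30 min RT; luminescence.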

[9] = p53 small molecule agonists, cell-based qHTS assay: qHTS cell viability counter screen (AID 1963581); also: nearly all actives have a fitted effect of over 45% in size
Summary of the method: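 p53RE-bla HCT-116 cells were exposed to compounds for 16 h at 37 C; after the beta-lactamase FRET read in the same wells, CellTiter-Glo was added and luminescence (intracellular ATP) read after 30 min at room temperature.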

[10] = p53 small molecule agonists, cell-based qHTS assay (AID 1963582; active = well fitted activation curve with a large enough effect in the signal ratio in the repeat runs, not every such curve was filed as active; the % refers to the signal ratio)
Summary of the method: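 p53RE-bla beta-lactamase reporter cells rested 5 h at 37 C/5% CO2, then received compounds in DMSO by pin transfer and were incubated 16 h at 37 C. LiveBLAzer B/G FRET substrate was loaded for 2 h at room temperature before fluorescence reading.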

[11] = target: 5-hydroxytryptamine receptor 2A (Homo sapiens) (UniProt P28223); assay: 5-hydroxytryptamine receptor 2A (HTR2A) small molecule antagonists, cell-based qHTS assay (AID 1963586); also: nearly all actives have a fitted effect of over 45% in size
Sequence of 5-hydroxytryptamine receptor 2A (Homo sapiens) (P28223 whole entry, looked up): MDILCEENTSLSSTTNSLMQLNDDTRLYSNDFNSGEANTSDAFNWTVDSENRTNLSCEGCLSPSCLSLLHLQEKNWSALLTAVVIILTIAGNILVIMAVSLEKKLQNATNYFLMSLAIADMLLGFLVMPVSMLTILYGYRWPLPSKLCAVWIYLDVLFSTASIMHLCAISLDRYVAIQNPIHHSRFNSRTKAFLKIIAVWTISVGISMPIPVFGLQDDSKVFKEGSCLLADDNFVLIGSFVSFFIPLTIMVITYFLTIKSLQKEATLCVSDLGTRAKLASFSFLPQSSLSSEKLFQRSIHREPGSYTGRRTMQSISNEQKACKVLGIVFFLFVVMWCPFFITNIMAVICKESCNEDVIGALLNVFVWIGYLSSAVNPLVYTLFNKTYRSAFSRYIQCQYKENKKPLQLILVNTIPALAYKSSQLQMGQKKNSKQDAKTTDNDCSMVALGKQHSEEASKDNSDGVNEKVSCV
Summary of the method: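 Antagonist-mode intracellular calcium assay: DOI (4 nM) added after 5 min compound pre-incubation at room temperature to dye-loaded HTR2A-CHO cells. Fluorescence followed for 3 min, sampled every second.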

[12] = target: 5-hydroxytryptamine receptor 2A (Homo sapiens) (UniProt P28223); assay: 5-hydroxytryptamine receptor 2A (HTR2A) small molecule agonists, cell-based qHTS assay (AID 1963587); also: nearly all actives have a fitted effect of over 30% in size; also: potency is read from the fitted curve at half-maximal effect
Summary of the method: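 Kinetic calcium-flux fluorescence (2 min, 1 sec intervals) after compound addition in agonist mode. HTR2A-CHO cells were cultured 18 h, then dye-loaded 1 h at 37 C.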

[13] = target: Muscarinic acetylcholine receptor M1 (Homo sapiens) (UniProt P11229); assay: Cholinergic receptor muscarinic 1 (CHRM1) small molecule antagonists, cell-based qHTS assay (AID 1963588); also: nearly all actives have a fitted effect of over 40% in size; also: potency is read from the fitted curve at half-maximal effect
Sequence of Muscarinic acetylcholine receptor M1 (Homo sapiens) (P11229 whole entry, looked up): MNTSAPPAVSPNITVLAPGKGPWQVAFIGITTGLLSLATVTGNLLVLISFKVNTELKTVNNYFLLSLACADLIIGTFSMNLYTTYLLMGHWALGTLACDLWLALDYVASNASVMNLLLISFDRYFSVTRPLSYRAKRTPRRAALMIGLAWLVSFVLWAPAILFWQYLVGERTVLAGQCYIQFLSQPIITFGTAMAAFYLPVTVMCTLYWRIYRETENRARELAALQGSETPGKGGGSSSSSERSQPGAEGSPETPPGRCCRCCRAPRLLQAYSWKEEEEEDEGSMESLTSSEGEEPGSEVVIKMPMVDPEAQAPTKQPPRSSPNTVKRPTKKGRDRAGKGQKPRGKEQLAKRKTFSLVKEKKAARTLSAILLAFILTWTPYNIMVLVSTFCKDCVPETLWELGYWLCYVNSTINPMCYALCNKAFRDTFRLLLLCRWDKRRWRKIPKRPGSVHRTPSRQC
Summary of the method: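 CHRM1-CHO calcium-flux assay, antagonist mode. Cells were seeded 18 h, dye-loaded 1 h at 37 C and given compound for 5 min at RT, then acetylcholine was added at 50nM. FDSS fluorescence was read 3 min; 15 concentrations, three runs.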

[14] = target: Muscarinic acetylcholine receptor M1 (Homo sapiens) (UniProt P11229); assay: Cholinergic receptor muscarinic 1 (CHRM1) small molecule agonists, cell-based qHTS assay (AID 1963589); also: nearly all actives have a fitted effect of over 35% in size
Summary of the method: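 CHO cells stably expressing human CHRM1, seeded 18 h at 37 C/5% CO2, dye-loaded 1 h at 37 C, then given compound in agonist mode; intracellular calcium fluorescence read kinetically at 1 s intervals. Fifteen concentrations, three independent runs.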

[15] = cAMP Responsive Elements (CRE) small molecule agonists, cell-based qHTS assay (AID 1963590)
Summary of the method: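 CRE-bla HEK 293T cells in DMEM with 10% dialyzed FBS, NEAA, pyruvate and 25 mM HEPES were plated 18 h at 37 C/5% CO2, then exposed to compounds in DMSO for 3 h before LiveBLAzer B/G FRET substrate addition.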

[16] = cAMP Responsive Elements (CRE) small molecule antagonists, cell-based qHTS assay (AID 1963591; active = well fitted inhibition curve with a large enough effect in the signal ratio in the repeat runs, not every such curve was filed as active; the % refers to the signal ratio)
Summary of the method: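 CRE-bla HEK293T cells were plated 18 h at 37 °C/5% CO2, pinned with compound in DMSO, then stimulated with NKH477 at 0.25 uM final for 3 h. LiveBLAzer B/G FRET substrate was added and plates incubated 2 h at room temperature.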

[17] = target: Beta-2 adrenergic receptor (Homo sapiens) (UniProt P07550); assay: Adrenergic beta2 receptor (ADRB2) small molecule antagonists, cell-based qHTS assay (AID 1963592); also: series mostly up to about 92 µM; nearly all actives have a fitted effect of over 50% in size
Sequence of Beta-2 adrenergic receptor (Homo sapiens) (P07550 whole entry, looked up): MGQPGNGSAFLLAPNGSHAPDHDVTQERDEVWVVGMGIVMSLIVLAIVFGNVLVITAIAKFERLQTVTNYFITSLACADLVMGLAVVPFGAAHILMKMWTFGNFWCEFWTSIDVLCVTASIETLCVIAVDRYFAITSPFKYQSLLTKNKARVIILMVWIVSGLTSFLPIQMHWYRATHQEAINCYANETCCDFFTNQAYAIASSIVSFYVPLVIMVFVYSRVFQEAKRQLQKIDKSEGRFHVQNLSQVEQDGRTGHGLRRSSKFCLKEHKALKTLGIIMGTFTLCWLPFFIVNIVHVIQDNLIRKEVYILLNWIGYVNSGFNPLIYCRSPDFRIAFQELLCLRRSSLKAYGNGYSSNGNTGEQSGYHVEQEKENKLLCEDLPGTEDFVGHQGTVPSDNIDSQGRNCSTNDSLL
Summary of the method: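 Cells (CHO, stable ADRB2 overexpression) incubated 18-20hr at 37C; compounds added from DMSO; agonist mix (1nM isoproterenol, 100uM IBMX, 25uM Ro-20-1724) added; 0.5hr RT; d2-cAMP and anti-cAMP-cryptate added; 1hr RT; 665/615 nm read.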

[18] = target: D(2) dopamine receptor (Homo sapiens) (UniProt P14416); assay: Dopamine D2 receptor (DRD2) small molecule antagonists, cell-based qHTS assay (AID 1963595; active = well fitted inhibition curve with a large enough effect in the signal ratio in the repeat runs, with a control signal flat; the % refers to the signal ratio; also: potency is read from the fitted curve at half-maximal effect)
Sequence of D(2) dopamine receptor (Homo sapiens) (P14416 whole entry, looked up): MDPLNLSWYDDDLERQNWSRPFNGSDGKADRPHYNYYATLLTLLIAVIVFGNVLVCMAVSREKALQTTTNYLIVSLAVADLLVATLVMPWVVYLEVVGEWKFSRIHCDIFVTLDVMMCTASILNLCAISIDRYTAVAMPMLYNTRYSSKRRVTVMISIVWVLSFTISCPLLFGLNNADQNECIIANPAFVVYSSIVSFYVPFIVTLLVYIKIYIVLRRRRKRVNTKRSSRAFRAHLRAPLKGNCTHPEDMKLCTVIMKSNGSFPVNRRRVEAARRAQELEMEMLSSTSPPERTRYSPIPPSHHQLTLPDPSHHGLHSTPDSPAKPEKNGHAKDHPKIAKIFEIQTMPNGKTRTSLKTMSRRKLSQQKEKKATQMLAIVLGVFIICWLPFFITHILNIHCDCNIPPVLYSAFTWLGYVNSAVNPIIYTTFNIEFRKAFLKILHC
Summary of the method: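 HTRF cAMP read-out at 665 and 620 nm emission (340 nm excitation). Antagonist mode: compounds were tested against 12 nM quinpirole in DRD2-HEK293 cells, with 200 nM NKH477 raising cAMP and 0.1 mM Ro20-1724 blocking its breakdown.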

[19] = target: D(2) dopamine receptor (Homo sapiens) (UniProt P14416); assay: Dopamine D2 receptor (DRD2) small molecule agonists, cell-based qHTS assay (AID 1963594); also: nearly all actives have a fitted effect of over 35% in size
Summary of the method: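 cAMP accumulation in DRD2-HEK293 cells measured by HTRF after 1 h detection; compounds added 10 min before NKH477 (200nM […]) forskolin-analogue stimulation, 30 min at room temperature, with Ro20-1724 present at 0.1 mM final.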

[20] = target: Beta-2 adrenergic receptor (Homo sapiens) (UniProt P07550); assay: Adrenergic beta2 receptor (ADRB2) small molecule agonists, cell-based qHTS assay (AID 1963593);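 also: CHO cells stably overexpressing human ADRB2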
Summary of the method: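 CHO cells stably over-expressing ADRB2 were plated overnight at 37C, then dosed with compounds plus a stimulation mix containing 100uM IBMX and 25uM Ro-20-1724 for 0.5hr at room temperature. cAMP was measured by HTRF competition, 1hr.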

Measured: Potency

N=C(N)N
not listed: [19] | [20]
inactive: all other assays above

Cc1ccc(S(=O)(=O)C(I)I)cc1
inactive: [5] | [6] | [11] | [17]
active: [1] 27.3 µM | [12] 54.9 µM | [13] 18.8 µM | [18] 30.6 µM

CC(=O)[O][Al]
not listed: [20]
inactive: all other assays above

COc1ccnc2c1CCCCC2S(=O)c1nc2ccccc2[nH]1 (stereo not given)
inactive: all assays above
